Giardia kill: Small Molecules that selectively kill Giardia lamblia: qHTS | Giardia lamblia trophozoite viability | activity change, % at 7.66 µM, hits read low | 340,000 tested, 0.15% active; in the data active = activity change below about -80%; inconclusive = between about -30% and that limit;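 also: parasites exposed to compound for two days anaerobically before the ATP read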
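Giardia trophozoites, 100 cells per well, were exposed to compounds for 48 hrs at 37 deg C under anaerobic conditions; viability was then read as ATP content by bioluminescence after 15-30 min at room temperature.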
IL-1B inflam inh: qHTS for Inhibitors of Inflammasome Signaling: IL-1-beta AlphaLISA Primary Screen. THP-1 LPS/ATP IL-1B secretion, AlphaLISA, 16 h; active compounds read low. activity change, % at 57.5 µM. 360,000 tested, 4.7% active. AID 743279, 2014; in the data active = activity change below about -50%; inconclusive = mostly about -30% to -49%
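THP-1 cells pretreated 1 hr with compounds (up to 57.5 uM final), then stimulated with LPS (250 ng/mL final) plus ATP (1.25 mM final); secreted IL-1B measured by AlphaLISA after 16 hr, decreased signal indicating inhibition.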
DT40 TDP1 no CPT: qHTS for Inhibitors of human tyrosyl-DNA phosphodiesterase 1 (TDP1): qHTS in cells in absence of CPT. DT40 Tdp1-/- hTDP1 cells, no CPT, ATP luminescence, 48 h. Potency, µM (top dose mostly 46.2 µM), actives largely listed as inhibitors. 420,000 tested, 15% active. AID 686978, 2013; also: nearly all actives have a fitted effect of over 55% in size
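Stably hTDP1-transfected Tdp1-null chicken DT40 cells were treated with library compounds minus camptothecin and grown for at least 48 hr at 37 °C, after which cellular ATP was quantified by luminescence.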
TDP1 block: qHTS Assay for Inhibitors of Tyrosyl-DNA Phosphodiesterase (TDP1) | Tyrosyl-DNA phosphodiesterase 1 (Homo sapiens), Q9NUW8 | recombinant TDP1, AlphaScreen DNA substrate cleavage | Potency, µM (highest dose often 130 µM), actives largely listed as inhibitors | 350,000 tested, 0.28% active | AID 485290, 2010; also: nearly all actives have a fitted effect of over 40% in size
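Steps: enzyme plus compound, 15 min RT; add biotin/phosphotyrosine-FITC oligonucleotide (15 nM final), react 5 min; add donor/acceptor beads (10 ug/ml final), 10 min; read AlphaScreen. Tdp1 at 1 nM final.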
DT40 TDP1 CPT: qHTS for Inhibitors of human tyrosyl-DNA phosphodiesterase 1 (TDP1): qHTS in cells in presence of CPT | Potency, µM (titrated, usually from 46.2 µM), hits mostly inhibitors | 420,000 tested, 12% active | chicken DT40 Tdp1-/-;hTDP1 cells + 20 nM CPT, ATP luminescence, 48 h; also: nearly all actives have a fitted effect of over 55% in size
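Chicken DT40 Tdp1-/- cells complemented with human TDP1, 400 cells/well, exposed to compounds plus 20 nM camptothecin for at least 48 h at 37 C; viability read as ATP content by CellTiter-Glo luminescence.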
ELG1 DNA repair: qHTS screen for small molecules that inhibit ELG1-dependent DNA repair in human embryonic kidney (HEK293T) cells expressing luciferase-tagged ELG1; HEK293T ELG1-luciferase reporter, luminescence, 16 h; DNA damage induced by 5-fluorouridine; 330,000 tested, 2.3% active; Potency, µM (highest dose often 46.1 µM), usual class: inhibitors; also: nearly all actives have a fitted effect of over 55% in size
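Cells (2,000 per well) received 5-fluorouridine plus test compound or DMSO and were incubated 16 hr at 37 °C, 5% CO2. Luciferase activity was read by luminescence 30 min after ONE-Glo addition; signal suppression marked inhibition of damage-induced ELG1 function.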
ELG1 FLuc counter: qHTS screen for small molecules that inhibit ELG1-dependent DNA repair: Hit Confirmation in Cell-Based Luciferin Assay; Potency, µM (highest dose often 46.1 µM), usual class: inhibitors; shares compounds with ELG1 DNA repair; AID 624247, 2012; 350 tested, 3% active; cell-free firefly luciferase luminescence counter-screen, ViewLux
ELG1 Luc conf: HTS assay for small molecules that inhibit ELG1-dependent DNA repair in human embryonic kidney (HEK293T) cells expressing luciferase-tagged ELG1: Hit Confirmation; shares compounds with ELG1 DNA repair; HEK293T ELG1-luciferase levels, luminescence; cells co-treated with 5-fluorouridine; Potency, µM (doses to about 46.1 µM), actives largely listed as inhibitors; 670 tested, 68% active; also: nearly all actives have a fitted effect of over 55% in size
Target sequence (Q96QE3 whole entry, looked up): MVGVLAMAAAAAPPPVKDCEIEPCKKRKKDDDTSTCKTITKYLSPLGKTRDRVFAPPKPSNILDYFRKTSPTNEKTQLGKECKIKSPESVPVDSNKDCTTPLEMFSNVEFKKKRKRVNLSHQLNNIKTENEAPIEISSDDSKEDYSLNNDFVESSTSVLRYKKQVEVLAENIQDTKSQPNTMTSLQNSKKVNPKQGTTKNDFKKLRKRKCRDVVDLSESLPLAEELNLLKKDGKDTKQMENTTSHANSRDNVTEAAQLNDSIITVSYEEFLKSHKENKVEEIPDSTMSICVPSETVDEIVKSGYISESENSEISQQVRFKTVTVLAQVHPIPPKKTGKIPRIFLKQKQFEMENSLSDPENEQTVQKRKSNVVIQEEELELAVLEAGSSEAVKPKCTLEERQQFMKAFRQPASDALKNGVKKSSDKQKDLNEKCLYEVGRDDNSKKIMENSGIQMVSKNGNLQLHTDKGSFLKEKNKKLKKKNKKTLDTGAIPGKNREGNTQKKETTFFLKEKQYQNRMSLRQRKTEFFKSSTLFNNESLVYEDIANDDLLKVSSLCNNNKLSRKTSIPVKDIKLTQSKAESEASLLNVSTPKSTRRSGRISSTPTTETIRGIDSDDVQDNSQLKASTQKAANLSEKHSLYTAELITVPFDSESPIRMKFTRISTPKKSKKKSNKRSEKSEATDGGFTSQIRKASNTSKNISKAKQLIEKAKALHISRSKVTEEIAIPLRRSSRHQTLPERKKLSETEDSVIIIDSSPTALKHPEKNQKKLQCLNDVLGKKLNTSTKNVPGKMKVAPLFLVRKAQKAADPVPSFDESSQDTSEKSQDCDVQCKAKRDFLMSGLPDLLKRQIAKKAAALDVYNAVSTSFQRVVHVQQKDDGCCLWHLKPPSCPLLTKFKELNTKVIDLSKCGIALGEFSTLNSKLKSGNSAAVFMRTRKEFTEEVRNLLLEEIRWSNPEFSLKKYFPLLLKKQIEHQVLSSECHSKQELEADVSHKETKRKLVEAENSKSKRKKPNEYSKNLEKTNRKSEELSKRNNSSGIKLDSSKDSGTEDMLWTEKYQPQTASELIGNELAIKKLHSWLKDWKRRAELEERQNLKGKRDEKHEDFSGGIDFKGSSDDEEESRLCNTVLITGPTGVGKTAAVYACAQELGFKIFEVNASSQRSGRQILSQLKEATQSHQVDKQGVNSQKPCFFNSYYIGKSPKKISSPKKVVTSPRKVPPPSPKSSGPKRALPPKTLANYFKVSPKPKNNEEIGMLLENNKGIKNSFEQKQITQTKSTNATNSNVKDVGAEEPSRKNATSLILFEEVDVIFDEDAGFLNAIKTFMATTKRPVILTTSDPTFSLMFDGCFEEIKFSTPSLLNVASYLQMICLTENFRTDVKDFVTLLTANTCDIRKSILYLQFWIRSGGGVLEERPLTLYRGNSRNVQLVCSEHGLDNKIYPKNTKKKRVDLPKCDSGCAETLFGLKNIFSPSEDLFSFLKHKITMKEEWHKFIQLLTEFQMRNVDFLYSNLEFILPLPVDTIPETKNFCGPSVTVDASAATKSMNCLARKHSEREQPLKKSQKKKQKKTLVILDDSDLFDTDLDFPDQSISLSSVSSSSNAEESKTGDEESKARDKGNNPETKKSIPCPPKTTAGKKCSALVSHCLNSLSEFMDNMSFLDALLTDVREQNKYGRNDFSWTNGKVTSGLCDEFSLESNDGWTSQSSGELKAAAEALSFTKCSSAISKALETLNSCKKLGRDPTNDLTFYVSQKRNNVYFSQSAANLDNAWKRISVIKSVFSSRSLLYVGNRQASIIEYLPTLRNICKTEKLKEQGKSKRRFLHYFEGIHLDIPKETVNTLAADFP
ELG1-Luc MMS: inhibits ELG1-dependent repair under MMS stimulation in HEK293T cells; shares compounds with ELG1 DNA repair; HEK293T luciferase-tagged ELG1 level, MMS stimulated; Potency, µM (top dose mostly 46.1 µM), usual class: inhibitors; 670 tested, 53% active; AID 624249; also: nearly all actives have a fitted effect of over 60% in size
ELG1 5-FU: qHTS screen for small molecules that inhibit ELG1-dependent DNA repair: Hit Confirmation with 5FU Viability; shares compounds with ELG1 DNA repair; 670 tested, under 10 active; cell viability with 5-FU, ELG1-dependent repair; AID 624250, 2012; Potency, µM (doses to about 46.1 µM), hits mostly cytotoxic;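 also: ELG1-luc HEK293T cells cotreated with 5-fluorouridine at 10 µM final; viability measured 16 h after compound addition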
ELG1 MMS cell: qHTS screen for small molecules that inhibit ELG1-dependent DNA repair: Hit Confirmation with MMS Viability. Cell viability with MMS, ELG1-dependent DNA repair. 670 tested, 33% active. Potency, µM (doses to about 46.1 µM), actives largely listed as cytotoxic. AID 624251, 2012. shares compounds with ELG1 DNA repair;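 also: ELG1-luc HEK293T cells co-treated with 10 µM MMS; viability read 16 h after compound addition; nearly all actives have a fitted effect of over 60% in size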
Cell viab unstim: qHTS screen for small molecules that inhibit ELG1-dependent DNA repair: Hit Confirmation with Unstimulated Viability Assay; Potency, µM (top dose mostly 45.9 µM), most hits filed as cytotoxic; shares compounds with ELG1 DNA repair; 900 tested, 8% active; AID 624252, 2012; cell viability counter-screen, unstimulated, luminescence;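 also: compound exposure lasted 16 hours before reading; nearly all actives have a fitted effect of over 55% in size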
FLuc biochem: qHTS screen for small molecules that inhibit ELG1-dependent DNA repair: Hit Confirmation in Biochemical Luciferin Assay. shares compounds with ELG1 DNA repair. purified firefly luciferase, luminescence counter-screen. Potency, µM (top dose mostly 57.5 µM), usual class: inhibitors. 350 tested, 10% active. AID 624253, 2012
A number is an active result; . = inactive; ? = inconclusive; / = no result shown. Hits are enriched below; roughly 19% of the tested compounds scored in any of these assays. Unless noted, calls follow the shape of the dose curve; as a rule, active = well fitted curve in the direction sought with a large enough effect; inconclusive = small, poorly fitted or top-dose-only effect, or another doubt; inactive = no such curve, though single readings can be large; an effect the other way counts as inactive or inconclusive.

SMILES	Giardia kill	IL-1B inflam inh	DT40 TDP1 no CPT	TDP1 block	DT40 TDP1 CPT	ELG1 DNA repair	ELG1 Luc conf	ELG1-Luc MMS	ELG1 5-FU	ELG1 MMS cell	Cell viab unstim	others
COc1ccc(NC(=O)C2CC(=O)N(CCc3ccc(F)cc3)C2)c(OC)c1 (stereo not given)	.	.	.	.	.	.	/	/	/	/	/
Nc1ccc(/C=C/c2ccc3cccnc3c2)cc1	/	/	16µM	/	?	/	/	/	/	/	.	ELG1 FLuc counter=.;FLuc biochem=0.37µM
COc1cccc(CN(C(=O)c2ccccc2Cl)C2CCS(=O)(=O)C2)c1 (stereo not given)	.	.	.	.	.	.	/	/	/	/	/
CC(C)n1cnc2c(NCc3ccccc3)cc(N[C@H](C)CO)cc21	.	.	4.6µM	.	2.3µM	4.1µM	7.9µM	0.44µM	16µM	0.71µM	8.9µM
CCCCC[C@H](C)N1C[C@H](COCc2ccccc2)Oc2cc(N3CC[C@H](O)C3)ccc2S1(=O)=O	/	.	?	/	?	/	/	/	/	/	/
Cc1ccc(NC(=O)N2C3CCCC2CC(NC(=O)C(C)(C)C)C3)cc1 (stereo not given)	.	.	.	/	.	.	/	/	/	/	/
CCC(C)C(NC(=O)c1ccccc1)C(=O)N1CCN(C(=O)c2ccccc2)CC1 (stereo not given)	/	.	?	/	?	/	/	/	/	/	/
CC(C)(C)C1CCc2c(sc3nc(-c4cc5cc(Br)ccc5oc4=O)[nH]c(=O)c23)C1 (stereo not given)	/	/	.	.	.	/	/	/	/	/	/
COc1ccc(C(C(=O)NC2CCCC2)n2c(CSCCOc3ccccc3)nc3ccccc32)cc1 (stereo not given)	/	.	?	/	?	/	/	/	/	/	/
CCOC(=O)c1cccc(NC(=O)CN2C(=O)c3ccccc3Sc3ncccc32)c1	/	/	?	.	?	/	/	/	/	/	/
CC(C)CC(C(=O)Nc1ccccc1)N1C(=O)C2C3C=CC(C3)C2C1=O (stereo not given)	.	.	.	.	?	.	/	/	/	/	/
Cc1ccc(Cl)cc1NC(=O)CSc1ccc(C(=O)O)cn1	/	/	.	.	.	/	/	/	/	/	/
COc1ccc(C2=NN(C(=O)COc3ncnc4ccccc34)C(c3ccco3)C2)cc1 (stereo not given)	.	?	26µM	.	.	4.1µM	?	.	?	.	.
COCCCNc1nc2cc(OC)c(OC)cc2c2nc(-c3ccccc3)nn12	.	.	7.3µM	.	15µM	4.1µM	2.2µM	?	?	.	?
COc1ccc(Cc2nc3ccc(C(=O)N(C)Cc4nccs4)cc3o2)cc1OC	.	.	?	.	10µM	4.1µM	?	2.2µM	.	7.9µM	?
COc1cc2nc(NCC3CCCO3)n3nc(-c4cccnc4)nc3c2cc1OC (stereo not given)	.	.	21µM	.	9.2µM	2.3µM	4µM	18µM	?	.	.
O=C(Nc1ccc(Br)cc1)c1ccc(F)c(S(=O)(=O)N2CCN(c3ccccn3)CC2)c1	.	.	7.3µM	.	?	2.9µM	32µM	?	.	?	?	ELG1 FLuc counter=.;FLuc biochem=.
O=C(NCCCN1CCOCC1)c1cc(-c2ccccc2)nc2ccccc12	.	.	.	/	.	.	/	/	/	/	/
c1ccc2ncccc2c1	.	.	.	.	.	.	/	/	/	/	/
Cc1c(C(C)C)c(=O)n(-c2ccc(S(=O)(=O)NC3CCCCC3)cc2)n1C	.	-54	5.2µM	.	5.8µM	2.1µM	?	2.2µM	.	2.5µM	?
